# Results published in PubChem BioAssay (Tox21).
# Several values for one entry are separate records, joined by “and”; a condition that tells them apart may be missing. Equal values may be shown once. Inconclusive results are not listed. Where a call stands in place of a potency, no number is given. A structure can be active in one record and inactive in another. Activity calls are given as the source filed them. Unless noted, calls follow the shape of the dose curve; as a rule, active = well fitted curve in the direction sought with a large enough effect in the repeat runs; inconclusive = weak or mixed curves; inactive = no such curve, though single readings can be large; an effect the other way counts as inactive or inconclusive.
# Tests used:
# [1] = qHTS assay to identify small molecule agonists of H2AX (AID 1224845; active = well fitted activation curve with a large enough effect in the signal ratio in the repeat runs, not every such curve was filed as active; the % refers to the signal ratio)
# In short: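 Phospho-H2AX Ser139 measured by HTRF (ex 320 nm; em 665 and 620 nm) after 24 hr antibody incubation. Compounds, 15 concentrations, 0.76% DMSO, were applied to CHO-K1 cells for 3hr at 37C before lysis.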
# [2] = qHTS assay to identify small molecule agonists of the hypoxia (HIF-1) signaling pathway (AID 1224846; active = well fitted activation curve with a large enough effect in the signal ratio in the repeat runs, not every such curve was filed as active; the % refers to the signal ratio)
# In short: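 In ME-180 cells bearing an HRE-bla construct, 17 h treatment with DMSO-dissolved compounds at 37C was followed by CCF4-AM loading to quantify reporter induction.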
# [3] = qHTS assay to identify small molecule agonists of H2AX - cell viability counter screen (AID 1224847; calls by dose curve; also: top concentration of the series differs between compounds; nearly all actives have a fitted effect of over 30% in size)
# In short: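 Cytotoxicity counter screen in wild-type CHO-K1 cells: a 3 hr compound treatment at 37C across 15 concentrations, followed by CellTiter-Glo luminescence to gauge viable cells.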
# [4] = qHTS RealTime-Glo MT Cell Viability Assay in HepG2 cells - 24 hour (AID 1224867); also: nearly all actives have a fitted effect of over 50% in size
# In short: (§1)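 qHTS, HepG2, 600 cells/well, RealTime-Glo (NanoLuc + prosubstrate) added with cells; 5 h preincubation; DMSO compound addition; 37 C; luminescence at 0/8/16/24/32/40 h.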
# [5] = qHTS RealTime-Glo MT Cell Viability Assay in HEK293 cells - 32 hour (AID 1224868); also: nearly all actives have a fitted effect of over 50% in size; also: potency is read from the fitted curve at half-maximal effect
# In short: (§2)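 Assay medium contained NanoLuc luciferase plus cell-permeant prosubstrate, added with HEK293 cells at 600 cells/well. After 5 h at 37 C/5% CO2 compounds were added; plates stayed at 37 C for 40 h with serial luminescence reads.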
# [6] = A CellTox Green Cytotoxicity Assay to monitor cytotoxicity in HEK293 cells - 0 hour (AID 1224869); also: nearly all actives have a fitted effect of over 50% in size
# In short: (§3)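 Homogeneous no-lysis format: HEK293 cell suspension mixed with CellTox Green reagent, seeded, incubated 5 h at 37 C/5% CO2, then dosed by pintool with compound in DMSO.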
# [7] = qHTS RealTime-Glo MT Cell Viability Assay in HepG2 cells - 40 hour (AID 1224870); also: nearly all actives have a fitted effect of over 50% in size
# In short: (§4)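 Real-time viability: cells seeded at 600 per well together with NanoLuc and cell-permeant prosubstrate, compounds added after 5 h incubation. Luminescence tracked at 0, 8, 16, 24, 32 and 40 h of exposure.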
# [8] = A CellTox Green Cytotoxicity Assay to monitor cytotoxicity in HEK293 cells - 40 hour (AID 1224871); also: nearly all actives have a fitted effect of over 45% in size; also: potency is read from the fitted curve at half-maximal effect
# In short: as §3
# [9] = qHTS RealTime-Glo MT Cell Viability Assay in HEK293 cells - 16 hour (AID 1224872); also: nearly all actives have a fitted effect of over 50% in size; also: potency is read from the fitted curve at half-maximal effect
# In short: as §2
# [10] = qHTS RealTime-Glo MT Cell Viability Assay in HepG2 cells - 8 hour (AID 1224873); also: nearly all actives have a fitted effect of over 55% in size
# In short: as §4
# [11] = qHTS RealTime-Glo MT Cell Viability Assay in HEK293 cells - 40 hour (AID 1224874); details: RealTime-Glo luminescence; max response: stronger effect = lower value; also: nearly all actives have a fitted effect of over 50% in size; also: potency is read from the fitted curve at half-maximal effect
# In short: (§5)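 Measured as luminescence from the same continuously cultured HEK293 wells at successive time points (0, 8, 16, 24, 32, 40 h) after compound addition. Reagent present from seeding; dosing at 5 h; incubation 37 C.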
# [12] = A CellTox Green Cytotoxicity Assay to monitor cytotoxicity in HEK293 cells - 24 hour (AID 1224875); also: nearly all actives have a fitted effect of over 45% in size
# In short: as §3
# [13] = A CellTox Green Cytotoxicity Assay to monitor cytotoxicity in HepG2 cells - 16 hour (AID 1224876); also: nearly all actives have a fitted effect of over 45% in size
# In short: (§6)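 Fluorescent DNA-binding dye, 600 HepG2 cells/well, 5 h preincubation then compound in DMSO; same plates read at 0–40 h, 37 C.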
# [14] = qHTS RealTime-Glo MT Cell Viability Assay in HepG2 cells - 32 hour (AID 1224877); also: nearly all actives have a fitted effect of over 55% in size
# In short: as §1
# [15] = A CellTox Green Cytotoxicity Assay to monitor cytotoxicity in HepG2 cells - 24 hour (AID 1224878); also: nearly all actives have a fitted effect of over 45% in size
# In short: as §6
# [16] = A CellTox Green Cytotoxicity Assay to monitor cytotoxicity in HepG2 cells - 40 hour (AID 1224879); also: nearly all actives have a fitted effect of over 40% in size
# In short: as §6
# [17] = qHTS RealTime-Glo MT Cell Viability Assay in HEK293 cells - 0 hour (AID 1224880)
# In short: as §5
# [18] = A CellTox Green Cytotoxicity Assay to monitor cytotoxicity in HEK293 cells - 32 hour (AID 1224881); also: nearly all actives have a fitted effect of over 40% in size
# In short: as §3
# [19] = qHTS assay to identify small molecule antagonists of the estrogen related receptor (ERR) signaling pathway from Tox21 library (AID 1224848); also: nearly all actives have a fitted effect of over 50% in size
# In short: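 ERR cell line, 2,000 cells/well. 6 h settle, then compound (DMSO) added; 18 h at 37 C; ONE-Glo luminescence after 30 min RT.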
# [20] = qHTS assay to identify small molecule agonists of the estrogen related receptor (ERR) signaling pathway from Tox21 library (AID 1224849; calls by dose curve; also: nearly all actives have a fitted effect of over 15% in size); details: ERR reporter cell line, ONE-Glo luciferase, 18 h; at 92.4 µM (top of the series) unless noted
# In short: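 Reporter cells (ERR, NTP source) treated with Tox21 10K compounds 18 h, 37 C. Readout: ONE-Glo luminescence, 30 min RT.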
smiles,measurement,setting,value
CSSc1ccoc1C,Potency,[1],inactive
same,outcome,[2],inactive
same,Potency,[3],inactive
same,Potency,[4],inactive
same,Potency,[5],inactive
same,Potency,[6],inactive
same,Potency,[7],inactive
same,Potency,[8],inactive
same,Potency,[9],inactive
same,Potency,[10],inactive
same,max response,[11],0.757% (inactive)
same,Potency,[12],inactive
same,Potency,[13],inactive
same,Potency,[14],inactive
same,Potency,[15],inactive
same,Potency,[16],inactive
same,Potency,[17],inactive
same,Potency,[18],inactive
CC(=O)OCC(C)C,Potency,[1],inactive
same,outcome,[2],inactive
same,Potency,[3],inactive
same,Potency,[4],inactive
same,Potency,[5],inactive
same,Potency,[6],inactive
same,Potency,[7],inactive
same,Potency,[8],inactive
same,Potency,[9],inactive
same,Potency,[10],inactive
same,max response,[11],1.5% (inactive)
same,Potency,[12],inactive
same,Potency,[13],inactive
same,Potency,[14],inactive
same,Potency,[15],inactive
same,Potency,[16],inactive
same,Potency,[17],inactive
same,Potency,[18],inactive
CC(C)(C)C(O)/C=C/c1ccc2c(c1)OCO2 (stereo unspecified),Potency,[1],inactive
same,outcome,[2],inactive
same,Potency,[3],inactive
same,Potency,[4],inactive
same,Potency,[5],inactive
same,Potency,[6],inactive
same,Potency,[7],inactive
same,Potency,[8],inactive
same,Potency,[9],inactive
same,Potency,[10],inactive
same,max response,[11],1.57% (inactive)
same,Potency,[12],inactive
same,Potency,[13],inactive
same,Potency,[14],inactive
same,Potency,[15],inactive
same,Potency,[16],inactive
same,Potency,[17],inactive
same,Potency,[18],inactive
C1=CCC2CC=CC2C1 (stereo unspecified),Potency,[1],inactive
same,outcome,[2],inactive
same,Potency,[3],inactive
same,Potency,[19],inactive
same,"activity change, positive = activation",[20],1.2% (inactive)
same,Potency,[4],inactive
same,Potency,[5],inactive
same,Potency,[7],inactive
same,Potency,[8],inactive
same,Potency,[10],inactive
same,max response,[11],16.8% (inactive)
same,Potency,[12],inactive
same,Potency,[13],inactive
same,Potency,[14],inactive
same,Potency,[15],inactive
same,Potency,[17],inactive
same,Potency,[18],inactive
O=[N+]([O-])c1ccc2ncccc2c1,Potency,[1],inactive
same,outcome,[2],inactive
same,Potency,[3],inactive
same,"activity change, positive = activation",[20],-20.1% (inactive)
same,Potency,[4],inactive
same,Potency,[5],inactive
same,Potency,[6],inactive
same,Potency,[7],inactive
same,Potency,[8],inactive
same,Potency,[9],inactive
same,Potency,[10],inactive
same,max response,[11],2.13% (inactive)
same,Potency,[12],inactive
same,Potency,[13],inactive
same,Potency,[14],inactive
same,Potency,[15],inactive
same,Potency,[16],inactive
same,Potency,[17],inactive
same,Potency,[18],inactive
C=CC(=O)O,Potency,[1],inactive
same,outcome,[2],inactive
same,Potency,[3],inactive
same,Potency,[4],inactive
same,Potency,[5],inactive
same,Potency,[6],inactive
same,Potency,[7],inactive
same,Potency,[8],inactive
same,Potency,[9],inactive
same,Potency,[10],inactive
same,max response,[11],-0.787% (inactive)
same,Potency,[12],inactive
same,Potency,[13],inactive
same,Potency,[14],inactive
same,Potency,[15],inactive
same,Potency,[16],inactive
same,Potency,[17],inactive
same,Potency,[18],inactive
Cc1ccc(Nc2c(F)cccc2Cl)c(CC(=O)O)c1,Potency,[1],inactive
same,outcome,[2],inactive
same,Potency,[3],inactive
same,Potency,[19],inactive
same,"activity change, positive = activation",[20],-14.1% [at 42.5 µM] (inactive)
same,Potency,[4],inactive
same,Potency,[5],inactive
same,Potency,[7],inactive
same,Potency,[8],inactive
same,Potency,[9],inactive
same,Potency,[10],inactive
same,max response,[11],5.05% (inactive)
same,Potency,[12],inactive
same,Potency,[13],inactive
same,Potency,[15],inactive
same,Potency,[16],inactive
same,Potency,[17],inactive
same,Potency,[18],inactive
COC(C)(C)OC,Potency,[1],inactive
same,outcome,[2],inactive
same,Potency,[3],inactive
same,Potency,[19],inactive
same,"activity change, positive = activation",[20],2.58% (inactive)
same,Potency,[4],inactive
same,Potency,[5],inactive
same,Potency,[7],inactive
same,Potency,[8],inactive
same,Potency,[9],inactive
same,Potency,[10],inactive
same,max response,[11],15.9% (inactive)
same,Potency,[13],inactive
same,Potency,[14],inactive
same,Potency,[15],inactive
same,Potency,[16],inactive
same,Potency,[17],inactive
same,Potency,[18],inactive
O=c1[nH][nH]c(=O)c2cc([N+](=O)[O-])ccc12,Potency,[1],inactive
same,outcome,[2],inactive
same,Potency,[3],inactive
same,Potency,[4],inactive
same,Potency,[5],inactive
same,Potency,[6],inactive
same,Potency,[7],inactive
same,Potency,[8],inactive
same,Potency,[9],inactive
same,Potency,[10],inactive
same,max response,[11],-11.6% (inactive)
same,Potency,[12],inactive
same,Potency,[13],inactive
same,Potency,[14],inactive
same,Potency,[15],inactive
same,Potency,[16],inactive
same,Potency,[17],inactive
same,Potency,[18],inactive
CC[C@H]1OC(=O)[C@H](C)[C@@H](O[C@H]2C[C@@](C)(OC)[C@@H](O)[C@H](C)O2)[C@H](C)[C@@H](O[C@@H]2O[C@H](C)C[C@H](N(C)C)[C@H]2O)[C@](C)(O)C[C@@H](C)/C(=N\OCOCCOC)[C@H](C)[C@@H](O)[C@]1(C)O,Potency,[1],inactive
same,outcome,[2],inactive
same,Potency,[3],inactive
same,"activity change, positive = activation",[20],-14.4% [at 42.5 µM] (inactive)
same,Potency,[4],inactive
same,Potency,[5],inactive
same,Potency,[6],inactive
same,Potency,[7],inactive
same,Potency,[8],inactive
same,Potency,[9],inactive
same,Potency,[10],inactive
same,max response,[11],-15% (inactive)
same,Potency,[12],inactive
same,Potency,[13],inactive
same,Potency,[14],inactive
same,Potency,[15],inactive
same,Potency,[16],inactive
same,Potency,[17],inactive
same,Potency,[18],inactive
CN1C(CSCC(F)(F)F)Nc2cc(Cl)c(S(N)(=O)=O)cc2S1(=O)=O (stereo unspecified),Potency,[1],inactive
same,outcome,[2],inactive
same,Potency,[3],inactive
same,"activity change, positive = activation",[20],-16.7% [at 42.5 µM] (inactive)
same,Potency,[4],inactive
same,Potency,[5],19 µM (active)
same,Potency,[7],inactive
same,Potency,[8],inactive
same,Potency,[9],19 µM (active)
same,Potency,[10],inactive
same,Potency,[11],21.3 µM (active)
same,Potency,[12],inactive
same,Potency,[13],inactive
same,Potency,[14],inactive
same,Potency,[15],inactive
same,Potency,[16],inactive
same,Potency,[17],inactive
same,Potency,[18],inactive
CCCCCCCCCCCCCCCCCC(=O)OCC(CC)CCCC (stereo unspecified),Potency,[1],inactive
same,outcome,[2],inactive
same,Potency,[3],inactive
same,Potency,[4],inactive
same,Potency,[5],inactive
same,Potency,[6],inactive
same,Potency,[7],inactive
same,Potency,[8],inactive
same,Potency,[9],inactive
same,Potency,[10],inactive
same,max response,[11],2.92% (inactive)
same,Potency,[12],inactive
same,Potency,[13],inactive
same,Potency,[14],inactive
same,Potency,[15],inactive
same,Potency,[16],inactive
same,Potency,[17],inactive
same,Potency,[18],inactive
Cc1ccc(Cl)cc1N,Potency,[1],inactive
same,outcome,[2],inactive
same,Potency,[3],inactive
same,Potency,[4],inactive
same,Potency,[5],inactive
same,Potency,[6],inactive
same,Potency,[7],inactive
same,Potency,[8],inactive
same,Potency,[9],inactive
same,Potency,[10],inactive
same,max response,[11],4.39% (inactive)
same,Potency,[12],inactive
same,Potency,[13],inactive
same,Potency,[14],inactive
same,Potency,[15],inactive
same,Potency,[16],inactive
same,Potency,[17],inactive
same,Potency,[18],inactive
CCc1ccc(C)cc1,Potency,[1],inactive
same,outcome,[2],inactive
same,Potency,[3],inactive
same,Potency,[4],inactive
same,Potency,[5],inactive
same,Potency,[6],inactive
same,Potency,[7],inactive
same,Potency,[8],inactive
same,Potency,[9],inactive
same,Potency,[10],inactive
same,max response,[11],11.4% (inactive)
same,Potency,[12],inactive
same,Potency,[13],inactive
same,Potency,[14],inactive
same,Potency,[15],inactive
same,Potency,[16],inactive
same,Potency,[17],inactive
same,Potency,[18],inactive
COc1ccc2nc(S(=O)Cc3ncc(C)c(OC)c3C)[nH]c2c1 (stereo unspecified),Potency,[1],inactive
same,outcome,[2],inactive
same,Potency,[3],inactive
same,Potency,[4],inactive
same,Potency,[5],21.6 µM (active) and inactive
same,Potency,[6],inactive
same,Potency,[7],inactive
same,Potency,[8],inactive and 1.7 nM (active)
same,Potency,[9],21.6 µM (active) and inactive
same,Potency,[10],inactive
same,Potency,[11],19.3 µM (active)
same,max response,[11],-10.3% (inactive)
same,Potency,[12],inactive
same,Potency,[13],inactive
same,Potency,[15],inactive
same,Potency,[16],inactive
same,Potency,[17],inactive
same,Potency,[18],inactive
